# According to PubChem BioAssay:
# “And” between values parts separate entries of the source, which are not always exact repeats. Identical values can stand only once. The source made the active and inactive calls. Unless noted, the rule behind the calls is not given here.
# Experiment: HDN33 neuroblastoma growth inhibition, cell-based, chromothripsis tumors, cisplatin or BGB combos (AID 1671450);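 note: cells exposed to compound for four days; 0% = vehicle DMSO and 100% = cell killing by high DMSO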
# Conditions: HDN33 neuroblastoma cells, single agent, at 5 µM, stronger effect = higher value
row,Compound,inhibition
1,C[C@H]1COc2c(C3(N)CC3)c(F)cc3c(=O)c(C(=O)O)cn1c23,-13.5%
2,CCN1CCN(c2cc3c(cc2F)c(=O)c(C(=O)O)cn3C2CC2)CC1,-10.9%
3,O=C(O)P(=O)(O)O,-52.1%
4,CC1CCc2cc(F)cc3c(=O)c(C(=O)O)cn1c23 (stereo unspecified),0.699% and -7.13%
5,CN(C)/N=N/c1nc[nH]c1C(N)=O,47.2% and 2.95%
6,Nc1nc2c(ncn2CCC(CO)CO)c(=O)[nH]1,-23.7% and -10.4%

# Experiment: ICB984 medulloblastoma cell growth inhibition, synergistic combos for chromothripsis tumors, cisplatin or BGB combos (AID 1671451);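 note: cells exposed for 96 hours before readout; 0% = vehicle DMSO and 100% = killing by high DMSO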
# Conditions: ICB984 medulloblastoma cells, drug combinations, BGB IC20 combo, at 0.005 µM, stronger effect = higher value
row,Compound,inhibition
1,C[C@H]1COc2c(C3(N)CC3)c(F)cc3c(=O)c(C(=O)O)cn1c23,-21.1%
2,CCN1CCN(c2cc3c(cc2F)c(=O)c(C(=O)O)cn3C2CC2)CC1,-8.19%
3,O=C(O)P(=O)(O)O,-19.7%
4,CC1CCc2cc(F)cc3c(=O)c(C(=O)O)cn1c23 (stereo unspecified),-7.37% and -18.9%
5,CN(C)/N=N/c1nc[nH]c1C(N)=O,0.732% and 6.78%
6,Nc1nc2c(ncn2CCC(CO)CO)c(=O)[nH]1,6.03% and -7.22%

# Same assay, conditions: ICB984 medulloblastoma cells, drug combinations, BGB IC40 combo, at 0.005 µM, stronger effect = higher value
row,Compound,inhibition
1,C[C@H]1COc2c(C3(N)CC3)c(F)cc3c(=O)c(C(=O)O)cn1c23,4.03%
2,CCN1CCN(c2cc3c(cc2F)c(=O)c(C(=O)O)cn3C2CC2)CC1,-15.5%
3,O=C(O)P(=O)(O)O,-25.3%
4,CC1CCc2cc(F)cc3c(=O)c(C(=O)O)cn1c23 (stereo unspecified),-12.9% and -43.9%
5,CN(C)/N=N/c1nc[nH]c1C(N)=O,-12.9% and -11.7%
6,Nc1nc2c(ncn2CCC(CO)CO)c(=O)[nH]1,-30.8% and -8.59%

# Same assay, conditions: ICB984 medulloblastoma cells, drug combinations, BGB IC40 combo, at 0.05 µM, stronger effect = higher value
row,Compound,inhibition
1,C[C@H]1COc2c(C3(N)CC3)c(F)cc3c(=O)c(C(=O)O)cn1c23,-27.4%
2,CCN1CCN(c2cc3c(cc2F)c(=O)c(C(=O)O)cn3C2CC2)CC1,-15.7%
3,O=C(O)P(=O)(O)O,-29.6%
4,CC1CCc2cc(F)cc3c(=O)c(C(=O)O)cn1c23 (stereo unspecified),-20% and -12.5%
5,CN(C)/N=N/c1nc[nH]c1C(N)=O,12.2% and -40.2%
6,Nc1nc2c(ncn2CCC(CO)CO)c(=O)[nH]1,-28.9% and 4.12%

# Same assay, conditions: ICB984 medulloblastoma cells, drug combinations, at 0.5 µM, stronger effect = higher value
row,Compound,inhibition
1,C[C@H]1COc2c(C3(N)CC3)c(F)cc3c(=O)c(C(=O)O)cn1c23,-17.9% (inactive)
2,CCN1CCN(c2cc3c(cc2F)c(=O)c(C(=O)O)cn3C2CC2)CC1,-30.1% (inactive)
3,O=C(O)P(=O)(O)O,-22.4% (inactive)
4,CC1CCc2cc(F)cc3c(=O)c(C(=O)O)cn1c23 (stereo unspecified),-19.2% (inactive) and -16.4% (inactive)
5,CN(C)/N=N/c1nc[nH]c1C(N)=O,-9.82% (inactive) and -15.2% (inactive)
6,Nc1nc2c(ncn2CCC(CO)CO)c(=O)[nH]1,-31.2% (inactive) and -13.2% (inactive)

# Same assay, conditions: ICB984 medulloblastoma cells, drug combinations, cisplatin combo, at 0.05 µM, stronger effect = higher value
row,Compound,inhibition
1,C[C@H]1COc2c(C3(N)CC3)c(F)cc3c(=O)c(C(=O)O)cn1c23,-30.9%
2,CCN1CCN(c2cc3c(cc2F)c(=O)c(C(=O)O)cn3C2CC2)CC1,-18.9%
3,O=C(O)P(=O)(O)O,-29.6%
4,CC1CCc2cc(F)cc3c(=O)c(C(=O)O)cn1c23 (stereo unspecified),-20% and -16.9%
5,CN(C)/N=N/c1nc[nH]c1C(N)=O,9.76% and -45.2%
6,Nc1nc2c(ncn2CCC(CO)CO)c(=O)[nH]1,-34.1% and 1.44%

# Same assay, conditions: ICB984 medulloblastoma cells, drug combinations, cisplatin combo, at 0.5 µM, stronger effect = higher value
row,Compound,inhibition
1,C[C@H]1COc2c(C3(N)CC3)c(F)cc3c(=O)c(C(=O)O)cn1c23,-13.3%
2,CCN1CCN(c2cc3c(cc2F)c(=O)c(C(=O)O)cn3C2CC2)CC1,-33.6%
3,O=C(O)P(=O)(O)O,-36.7%
4,CC1CCc2cc(F)cc3c(=O)c(C(=O)O)cn1c23 (stereo unspecified),-31% and -15.5%
5,CN(C)/N=N/c1nc[nH]c1C(N)=O,-14.5% and -8.2%
6,Nc1nc2c(ncn2CCC(CO)CO)c(=O)[nH]1,-50.7% and 4.42%

# Same assay, conditions: ICB984 medulloblastoma cells, drug combinations, cisplatin combo, at 5 µM, stronger effect = higher value
row,Compound,inhibition
1,C[C@H]1COc2c(C3(N)CC3)c(F)cc3c(=O)c(C(=O)O)cn1c23,-41.9%
2,CCN1CCN(c2cc3c(cc2F)c(=O)c(C(=O)O)cn3C2CC2)CC1,5.13%
3,O=C(O)P(=O)(O)O,-14%
4,CC1CCc2cc(F)cc3c(=O)c(C(=O)O)cn1c23 (stereo unspecified),-18.9% and -31.7%
5,CN(C)/N=N/c1nc[nH]c1C(N)=O,-16% and -22.9%
6,Nc1nc2c(ncn2CCC(CO)CO)c(=O)[nH]1,-20.3% and -61.9%

# Same assay, conditions: ICB984 medulloblastoma cells, drug combinations, measured here: 5 uM single agent, at 5 µM, stronger effect = higher value
row,Compound,inhibition
1,C[C@H]1COc2c(C3(N)CC3)c(F)cc3c(=O)c(C(=O)O)cn1c23,-29.9%
2,CCN1CCN(c2cc3c(cc2F)c(=O)c(C(=O)O)cn3C2CC2)CC1,-24%
3,O=C(O)P(=O)(O)O,-14.5%
4,CC1CCc2cc(F)cc3c(=O)c(C(=O)O)cn1c23 (stereo unspecified),-15.3% and -14.5%
5,CN(C)/N=N/c1nc[nH]c1C(N)=O,-26.7% and -20.4%
6,Nc1nc2c(ncn2CCC(CO)CO)c(=O)[nH]1,6.97% and -17.4%

# Experiment: LFS_MB_1R medulloblastoma cell growth inhibition, synergistic combos for chromothripsis tumors, cisplatin or BGB combos (AID 1671452; in the data active = inhibition above about 80%;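 note: cells exposed for 96 hours before readout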)
# Conditions: LFS_MB_1R medulloblastoma cells, at 0.5 µM, stronger effect = higher value
row,Compound,inhibition
1,C[C@H]1COc2c(C3(N)CC3)c(F)cc3c(=O)c(C(=O)O)cn1c23,-26.1% (inactive)
2,CCN1CCN(c2cc3c(cc2F)c(=O)c(C(=O)O)cn3C2CC2)CC1,-17.4% (inactive)
3,O=C(O)P(=O)(O)O,-51.1% (inactive)
4,CC1CCc2cc(F)cc3c(=O)c(C(=O)O)cn1c23 (stereo unspecified),-3.56% (inactive) and 7.41% (inactive)
5,CN(C)/N=N/c1nc[nH]c1C(N)=O,-6.85% (inactive) and -29.4% (inactive)
6,Nc1nc2c(ncn2CCC(CO)CO)c(=O)[nH]1,-19.7% (inactive) and -18.4% (inactive)

# Same assay, conditions: LFS_MB_1R medulloblastoma cells, measured here: combination with BGB IC40, at 0.05 µM, stronger effect = higher value
row,Compound,inhibition
1,C[C@H]1COc2c(C3(N)CC3)c(F)cc3c(=O)c(C(=O)O)cn1c23,-41.4%
2,CCN1CCN(c2cc3c(cc2F)c(=O)c(C(=O)O)cn3C2CC2)CC1,-29.3%
3,O=C(O)P(=O)(O)O,-50.8%
4,CC1CCc2cc(F)cc3c(=O)c(C(=O)O)cn1c23 (stereo unspecified),-7.45% and -3.94%
5,CN(C)/N=N/c1nc[nH]c1C(N)=O,-7.35% and -52.3%
6,Nc1nc2c(ncn2CCC(CO)CO)c(=O)[nH]1,-23.5% and -18.9%
